In PubChem BioAssay (NCI):
Compounds without any hit were thinned out: in the full panel of roughly 79,000, 15% have a hit. Unmarked numbers belong to inactive results. Calls of active or inactive are those of the source. No stated cut-off is given here; in the data, active means growth inhibition above about 70%; inactive means the rest.

Legend:
[1] = NCI Yeast Anticancer Drug Screen. Data for the rad50 strain (AID 155);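 further: 0% = growth of vehicle-only cultures of the same strain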; details: S. cerevisiae rad50 strain growth inhibition; at 50.0 µM; stronger effect = higher value
How it was run: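 Relative growth inhibition (compound vs vehicle) was measured in yeast with a defined repair-gene alteration.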

[2] = NCI Yeast Anticancer Drug Screen. Data for the mec2-1 strain (AID 157); details: S. cerevisiae mec2-1 strain, at 50.0 µM, stronger effect = higher value
How it was run: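 mec2-1 yeast strain, carrying an alteration in DNA damage repair or cell cycle control, was exposed to compounds; growth inhibition was measured relative to vehicle-treated controls.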

[3] = NCI Yeast Anticancer Drug Screen. Data for the sgs1 mgt1 strain (AID 161);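 further: 0% = growth of cultures given vehicle only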; details: S. cerevisiae sgs1 mgt1 strain, at 50.0 µM, stronger effect = higher value
How it was run: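 Percent growth inhibition was derived by comparing compound-exposed mutant yeast with vehicle-exposed cultures. The strain carries alterations in DNA damage repair.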

[4] = NCI Yeast Anticancer Drug Screen. Data for the cln2 rad14 strain (AID 165);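 further: 0% = growth equal to vehicle treated cultures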; details: S. cerevisiae cln2 rad14 strain, at 50.0 µM, stronger effect = higher value
How it was run: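 Yeast carrying cln2 and rad14 alterations (cell cycle control and DNA damage repair) were exposed to compounds. Growth inhibition was measured against vehicle-treated controls.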

[5] = NCI Yeast Anticancer Drug Screen. Data for the bub3 strain (AID 167); details: S. cerevisiae bub3 mutant strain, at 50.0 µM, stronger effect = higher value
How it was run: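 Screening used yeast with an engineered genetic alteration affecting cell cycle control. Compound-exposed cultures were compared with vehicle cultures, and reduced growth was taken as inhibition.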

[6] = NCI Yeast Anticancer Drug Screen. Data for the mlh1 rad18 strain (AID 175); details: S. cerevisiae mlh1 rad18 strain growth inhibition; at 50.0 µM; stronger effect = higher value
How it was run: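 Growth inhibition of the yeast strain was measured after compound exposure and expressed relative to vehicle-treated controls. The strain carries defined defects in DNA damage repair.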

## O=C(Nc1ccc([N+](=O)[O-])c2c1C(=O)c1ccccc1C2=O)c1ccccc1
[1]
  growth inhibition: -7.7%
[2]
  growth inhibition: -12.1%
[3]
  growth inhibition: -5.95%
[4]
  growth inhibition: -43.4%
[5]
  growth inhibition: 10.1%
[6]
  growth inhibition: -2.9%

## CCOC(=O)c1nc2c(C)nc(N)nc2[nH]c1=O
[1]
  growth inhibition: -0.35%
[2]
  growth inhibition: -1.2%
[3]
  growth inhibition: -12%
[4]
  growth inhibition: -32.1%
[5]
  growth inhibition: -5.6%
[6]
  growth inhibition: -3.1%

## CN(C(=O)C1C2c3ccccc3C(c3ccccc32)C1C(=O)N(C)c1ccccc1)c1ccccc1 (stereo not given)
[1]
  growth inhibition: 29.4%
[2]
  growth inhibition: 1.3%
[3]
  growth inhibition: 22.4%
[4]
  growth inhibition: -39%
[5]
  growth inhibition: 1.1%
[6]
  growth inhibition: 21.9%

## CC(C)(C)OC(=O)NC(CC(N)=O)C(=O)O (stereo not given)
[1]
  growth inhibition: 23.1%
[2]
  growth inhibition: -6%
[3]
  growth inhibition: 8.9%
[4]
  growth inhibition: -33.5%
[5]
  growth inhibition: -6.45%
[6]
  growth inhibition: 10.7%

## O=C1NCC2(CCN(CC3COc4ccccc4O3)CC2)N1c1ccccc1 (stereo not given)
[1]
  growth inhibition: -23.3%
[2]
  growth inhibition: -18.2%
[3]
  growth inhibition: -21%
[4]
  growth inhibition: -2.95%
[5]
  growth inhibition: -3.2%
[6]
  growth inhibition: -34.5%

## Cc1ccc(C)n1N(c1ccccc1)c1ccccc1
[1]
  growth inhibition: -13.6%
[2]
  growth inhibition: 7.1%
[3]
  growth inhibition: 2.65%
[4]
  growth inhibition: -36.4%
[5]
  growth inhibition: 21.6%
[6]
  growth inhibition: 9.1%

## CC(CO)(CO)N1C(=O)C2C3c4ccccc4C(c4ccccc43)C2C1=O (stereo not given)
[1]
  growth inhibition: -2%
[2]
  growth inhibition: 1.05%
[3]
  growth inhibition: 1.65%
[4]
  growth inhibition: -3.15%
[5]
  growth inhibition: -3.95%
[6]
  growth inhibition: -28.7%

## COc1ccc(/C=C2/C(=O)N=C(NC(C)=O)N2C)cc1OC
[1]
  growth inhibition: -13.8%
[2]
  growth inhibition: -14.2%
[3]
  growth inhibition: -13.7%
[4]
  growth inhibition: -2.1%
[5]
  growth inhibition: 4.7%
[6]
  growth inhibition: 4.55%

## CC1Oc2c(c(=O)oc3ccccc23)[C@@]1(C)CC1C[C@H](C)C(=O)O1 (stereo not given in full)
[1]
  growth inhibition: 31.6%
[2]
  growth inhibition: 25.9%
[3]
  growth inhibition: 35.2%
[4]
  growth inhibition: 11.5%
[5]
  growth inhibition: 11.4%
[6]
  growth inhibition: 39.1%

## CSc1nnc(CF)c(=O)[nH]1
[1]
  growth inhibition: -1.4%
[2]
  growth inhibition: -1.35%
[3]
  growth inhibition: -12.3%
[4]
  growth inhibition: -4.2%
[5]
  growth inhibition: -7.05%
[6]
  growth inhibition: -14.4%

## COc1cc2cc3c4cc(OC)c(OC)cc4cc[n+]3c(CCC(=O)O)c2cc1OC (tested in a mixture with another compound)
[1]
  growth inhibition: 10.4%
[2]
  growth inhibition: -2.75%
[3]
  growth inhibition: -8.25%
[4]
  growth inhibition: -4%
[5]
  growth inhibition: 9.35%
[6]
  growth inhibition: -0.1%

## COc1cc(CC2COC(=O)[C@@H]2Cc2ccc(O)c(OC)c2)ccc1O (stereo not given in full)
[1]
  growth inhibition: -29.7%
[2]
  growth inhibition: -18.9%
[3]
  growth inhibition: -23.4%
[4]
  growth inhibition: 1.25%
[5]
  growth inhibition: 6.55%
[6]
  growth inhibition: 3.1%

## NNC(=S)NNc1ccccc1
[1]
  growth inhibition: 12.2%
[2]
  growth inhibition: 42.4%
[3]
  growth inhibition: 56.1%
[4]
  growth inhibition: -2.65%
[5]
  growth inhibition: 20.4%
[6]
  growth inhibition: 42.7%

## COC(=O)C1=C(O)C(C(=O)OC)[C@@]2(O)[C@@H](C(=O)OC)CC[C@@H]1[C@@H]2C(=O)OC (stereo not given in full)
[1]
  growth inhibition: -1.45%
[2]
  growth inhibition: -9.1%
[3]
  growth inhibition: -13.8%
[4]
  growth inhibition: 3%
[5]
  growth inhibition: -3.5%
[6]
  growth inhibition: 8.95%

## Cn1nnnc1CC(=O)O
[1]
  growth inhibition: 1.3%
[2]
  growth inhibition: -12.9%
[3]
  growth inhibition: 1.15%
[4]
  growth inhibition: -22.8%
[5]
  growth inhibition: -2.05%
[6]
  growth inhibition: -12.5%

## Cc1cccc(-c2nnc(-c3cccc4ccccc34)o2)c1
[1]
  growth inhibition: 8.8%
[2]
  growth inhibition: -28.8%
[3]
  growth inhibition: 43.8%
[4]
  growth inhibition: 14.3%
[5]
  growth inhibition: 26.5%
[6]
  growth inhibition: 13.4%

## OCC1=CCCCC1
[1]
  growth inhibition: 6.95%
[2]
  growth inhibition: 1.85%
[3]
  growth inhibition: -6.65%
[4]
  growth inhibition: 12.7%
[5]
  growth inhibition: -14.5%
[6]
  growth inhibition: 0.25%

## O/N=C\c1cc2ccccc2c[n+]1Cc1ccc2ccccc2c1Br
[1]
  growth inhibition: 9.25%
[2]
  growth inhibition: 32.1%
[3]
  growth inhibition: 44.6%
[4]
  growth inhibition: 48%
[5]
  growth inhibition: 2.9%
[6]
  growth inhibition: 38.8%

## O=C1C2=C(c3ccccc31)C(c1ccc(F)cc1)N1C(=O)CCSC1=N2 (stereo not given)
[1]
  growth inhibition: 45.1%
[2]
  growth inhibition: 19.1%
[3]
  growth inhibition: 63%
[4]
  growth inhibition: 40.1%
[5]
  growth inhibition: 48.6%
[6]
  growth inhibition: 56.1%

## CCC1=NCCO1
[1]
  growth inhibition: 5.85%
[2]
  growth inhibition: 0.25%
[3]
  growth inhibition: -2.1%
[4]
  growth inhibition: 4%
[5]
  growth inhibition: 28.1%
[6]
  growth inhibition: -11.7%

## O=S(=O)(O)Cc1ccc(CS(=O)(=O)O)cc1
[1]
  growth inhibition: 14.7%
[2]
  growth inhibition: -2.1%
[3]
  growth inhibition: -1.3%
[4]
  growth inhibition: -56.4%
[5]
  growth inhibition: -3.8%
[6]
  growth inhibition: -17%

## CCC(C(CC(=O)c1ccccc1)c1ccccc1)[N+](=O)[O-] (stereo not given)
[1]
  growth inhibition: 9.7%
[2]
  growth inhibition: -0.65%
[3]
  growth inhibition: 0.6%
[4]
  growth inhibition: -42.3%
[5]
  growth inhibition: 10.2%
[6]
  growth inhibition: -5.65%

## CC1CN=C(c2ccccc2)C(c2ccccc2)=N1 (stereo not given)
[1]
  growth inhibition: -24.2%
[2]
  growth inhibition: 1.3%
[3]
  growth inhibition: -6.4%
[4]
  growth inhibition: -6.15%
[5]
  growth inhibition: -12.5%
[6]
  growth inhibition: -22.3%

## CC(=O)Nc1cc(C)c(C(=O)OC(=O)c2cc(C)c(NC(C)=O)cc2C)cc1C
[1]
  growth inhibition: 22.4%
[2]
  growth inhibition: -10.1%
[3]
  growth inhibition: 5.1%
[4]
  growth inhibition: -57.6%
[5]
  growth inhibition: -0.85%
[6]
  growth inhibition: 6.2%

## Nc1nc(/C=C(/O)c2ccccc2)c2ncn(C3OC(CO)C(O)C3O)c2n1 (stereo not given)
[1]
  growth inhibition: 25.3%
[2]
  growth inhibition: -6.25%
[3]
  growth inhibition: 13.4%
[4]
  growth inhibition: -4.7%
[5]
  growth inhibition: 11.2%
[6]
  growth inhibition: -17.8%

## Cc1cnc(C)c(C(O)c2ccccc2)n1 (stereo not given)
[1]
  growth inhibition: -5.9%
[2]
  growth inhibition: -10.3%
[3]
  growth inhibition: -3.7%
[4]
  growth inhibition: -17.9%
[5]
  growth inhibition: -9.3%
[6]
  growth inhibition: -3.65%

## O=c1cc(-c2ccc(Cl)cc2)oc2cc(OCCCOc3ccc4c(=O)cc(-c5ccc(Cl)cc5)oc4c3)ccc12
[1]
  growth inhibition: 40.9%
[2]
  growth inhibition: 37.5%
[3]
  growth inhibition: 12.8%
[4]
  growth inhibition: -33.1%
[5]
  growth inhibition: 19.9%
[6]
  growth inhibition: 25.1%

## O=C1NC(=O)C(c2ccccc2)(C2CCOCC2)N1 (stereo not given)
[1]
  growth inhibition: 11.1%
[2]
  growth inhibition: 3.05%
[3]
  growth inhibition: -2.65%
[4]
  growth inhibition: -54.9%
[5]
  growth inhibition: -9.65%
[6]
  growth inhibition: 28.4%

## c1ccn2cncc2c1
[1]
  growth inhibition: 17%
[2]
  growth inhibition: 17%
[3]
  growth inhibition: 13.1%
[4]
  growth inhibition: 23.1%
[5]
  growth inhibition: 20.7%
[6]
  growth inhibition: 15.1%

## CN(C)Cc1cc(C(=O)/C=C/c2ccc(Cl)cc2)cc(CN(C)C)c1O
[1]
  growth inhibition: -27.6%
[2]
  growth inhibition: -22.1%
[3]
  growth inhibition: -20.9%
[4]
  growth inhibition: -44.2%
[5]
  growth inhibition: 1.2%
[6]
  growth inhibition: -18.1%

## CCOC(=C\C=C\C1=[N+](C)c2ccccc2C1(C)C)/C=C/C=C1/N(C)c2ccccc2C1(C)C
[1]
  growth inhibition: 17.6%
[2]
  growth inhibition: 87.6% (active)
[3]
  growth inhibition: 34.2%
[4]
  growth inhibition: 82.5% (active)
[5]
  growth inhibition: 81.8% (active)
[6]
  growth inhibition: 27.6%

## CCOC(=O)Cc1ccc2c(c1)sc1nc(-c3ccc(OC)cc3)cn12
[1]
  growth inhibition: 38.8%
[2]
  growth inhibition: 19.5%
[3]
  growth inhibition: 21.2%
[4]
  growth inhibition: 32.3%
[5]
  growth inhibition: 31.1%
[6]
  growth inhibition: 18.6%

## CC(CO)NCc1ccccc1 (stereo not given)
[1]
  growth inhibition: -18.2%
[2]
  growth inhibition: -14.9%
[3]
  growth inhibition: -1.95%
[4]
  growth inhibition: 3.95%
[5]
  growth inhibition: -29.6%
[6]
  growth inhibition: 3.95%

## CC(=O)NC(=O)C(C(C)=O)c1ccccc1 (stereo not given)
[1]
  growth inhibition: -5.8%
[2]
  growth inhibition: -0.25%
[3]
  growth inhibition: -7.35%
[4]
  growth inhibition: 12.8%
[5]
  growth inhibition: -7.75%
[6]
  growth inhibition: -10.9%

## CO[C@H]1CC[C@@]2(C)C(=CC[C@H]3[C@@H]4CC[C@H]([C@H](C)CCCC(C)C)[C@@]4(C)CC[C@@H]32)C1
[1]
  growth inhibition: -4.65%
[2]
  growth inhibition: -20.4%
[3]
  growth inhibition: 18.1%
[4]
  growth inhibition: 24.7%
[5]
  growth inhibition: 17.2%
[6]
  growth inhibition: 9%

## Nc1ncnc2c1ncn2C1OC(CSCc2ccc(Cl)cc2)C(O)C1O (stereo not given)
[1]
  growth inhibition: 26.6%
[2]
  growth inhibition: 10.8%
[3]
  growth inhibition: 15.4%
[4]
  growth inhibition: 10.6%
[5]
  growth inhibition: 58.7%
[6]
  growth inhibition: 22.2%

## CCNC(=O)OCCN(CCOC(=O)NCC)CCc1ccccc1
[1]
  growth inhibition: 8.7%
[2]
  growth inhibition: 9.15%
[3]
  growth inhibition: 15.5%
[4]
  growth inhibition: -7.75%
[5]
  growth inhibition: -17.4%
[6]
  growth inhibition: 6.3%

## N#CC(=C1C=CC(=NO)C=C1)c1ccc(Cl)cc1
[1]
  growth inhibition: -0.05%
[2]
  growth inhibition: 2.5%
[3]
  growth inhibition: 8.3%
[4]
  growth inhibition: -124%
[5]
  growth inhibition: 20.9%
[6]
  growth inhibition: 1.9%

## CC(/C=N\Nc1ccc([N+](=O)[O-])cc1)=N/N=C(N)N
[1]
  growth inhibition: 8.35%
[2]
  growth inhibition: -2.9%
[3]
  growth inhibition: 9.55%
[4]
  growth inhibition: -10.9%
[5]
  growth inhibition: 3.1%
[6]
  growth inhibition: 18.7%

## COc1cc(C(C)O)c[n+](CCC2CNc3ccccc32)c1 (stereo not given)
[1]
  growth inhibition: -4.65%
[2]
  growth inhibition: -2.2%
[3]
  growth inhibition: 5.8%
[4]
  growth inhibition: 18.6%
[5]
  growth inhibition: 6.45%
[6]
  growth inhibition: -21.1%
